Results published in PMC4081663, “Single-Nucleotide Mutation Matrix of NF-κB”.

What follows are sequences tested against NF-kB p50 homodimer (Homo sapiens, UniProt P19838 1-433) (assay: bimolecular dsDNA microarray; Bimolecular dsDNA microarray on aldehyde glass; probes annealed in 10 mM Tris-HCl pH 8.0, 100 mM NaCl, 1 mM EDTA; binding buffer and temperature as in ref 16, not stated; high values mean tight binding). Settings: protein: commercial; tags: Cy3-labeled for microarray; chain copies: 2; label: 5' amino linker to the slide; dsDNA, one strand shown.
Chain of NF-kB p50 homodimer (P19838 1-433): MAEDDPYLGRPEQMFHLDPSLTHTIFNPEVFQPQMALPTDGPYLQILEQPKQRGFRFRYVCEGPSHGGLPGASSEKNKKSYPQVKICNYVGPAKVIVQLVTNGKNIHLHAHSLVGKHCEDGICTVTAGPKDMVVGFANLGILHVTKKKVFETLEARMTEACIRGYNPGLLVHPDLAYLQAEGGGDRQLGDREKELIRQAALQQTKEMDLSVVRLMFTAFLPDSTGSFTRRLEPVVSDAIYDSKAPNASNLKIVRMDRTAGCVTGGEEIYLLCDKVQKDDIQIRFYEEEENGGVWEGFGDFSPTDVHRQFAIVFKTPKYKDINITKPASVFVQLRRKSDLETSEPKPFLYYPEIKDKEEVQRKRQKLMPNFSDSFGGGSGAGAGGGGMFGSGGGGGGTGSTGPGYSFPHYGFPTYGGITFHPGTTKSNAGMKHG

Sequence | binding signal [a.u.]
GGGACTTTCT | 20.2
GGGTCTTTCC | 28.6
GGGAGTTTCC | 55.8
GGGACTTTTC | 29.6
GGGACTTGCC | 18.8
GGGACTTTCC | 52.8
GGGACCTTCC | 19.8
GGGACGTTCC | 25
GGTACTTTCC | 46.1
GGGACTTTAC | 38.1
GTGACTTTCC | 20.4
CGGACTTTCC | 19.8
GGGACTTTCA | 24.7
GGGACATTCC | 26.5
GGGAATTTCC | 57.5
GGGACTTACC | 25.4

Sequence | binding signal [a.u.]
GGGACTGTCC | 32.4
GAGACTTTCC | 16.7
GGGACTTTGC | 22.9
GGGATTTTCC | 58.5
AGGACTTTCC | 21.1
TGGACTTTCC | 22.8
GGGACTATCC | 20
GGGACTCTCC | 24.8
GGGACTTTCG | 24.6
GGGGCTTTCC | 49.7
GCGACTTTCC | 12.5
GGGCCTTTCC | 20.5
GGGACTTCCC | 60.9
GGAACTTTCC | 31.4
GGCACTTTCC | 19.2
